Fam108B inh = Fam108B inhibition, counter-screen for RBBP9 inhibitors; recombinant Fam108B, FP-Rh probe fluorescence polarization; inhibition, % at 9.51 µM; actives 0.33% (n = 300,000);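 active means inhibition above the screen mean inhibition plus 3 SD, computed separately per campaign, cut at about 18% in these data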;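 further: inhibitors lower polarization as less probe binds the enzyme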
PREPL inhibitor = inhibits the human prolyl oligopeptidase-like enzyme. Q4J6C6. recombinant PREPL, fluorescence polarization activity-based probe. inhibition, % at 5.96 µM. actives 0.68% (n = 320,000); in the data active means inhibition above about 43%
PME-1 primary = blocks human protein phosphatase methylesterase 1; Q9Y570; recombinant PME-1, FP-Rh probe fluorescence polarization; inhibition, % at 5.9 µM; actives 0.53% (n = 320,000);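 active means inhibition above the campaign mean of all compounds plus 3 SD, cut at about 26% in these data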;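 further: competitive labeling of PME-1 active site by serine hydrolase directed probe; inhibitors block probe labeling so polarization falls and inhibition rises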
LYPLA1 inh = blocks human lysophospholipase 1, a PME1 counter-screen; O75608; recombinant LYPLA1, FP-Rh probe fluorescence polarization; inhibition, % at 5.9 µM; actives 0.16% (n = 320,000);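 active means inhibition above the mean of all tested compounds plus 3 SD, set per campaign, cut at about 14% in these data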;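 further: inhibitors block serine hydrolase probe labeling of LYPLA1 so polarization falls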
Target sequence (O75608 whole entry, looked up): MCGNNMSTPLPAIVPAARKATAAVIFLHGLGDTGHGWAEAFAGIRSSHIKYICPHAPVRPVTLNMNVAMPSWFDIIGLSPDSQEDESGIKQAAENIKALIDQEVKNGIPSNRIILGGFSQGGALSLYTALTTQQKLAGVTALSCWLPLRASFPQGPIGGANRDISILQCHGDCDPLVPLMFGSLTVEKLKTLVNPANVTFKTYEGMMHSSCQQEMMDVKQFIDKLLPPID
MEX-5 binding = C. elegans MEX-5 TCR-2 RNA binding activity; activity score (negative = inhibition of binding), % at 10 µM; MEX-5/FITC-TCR2 RNA binding, fluorescence polarization; hits give low values; actives 0.38% (n = 300,000);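 active means inhibition past about -25% in most replicates, and total fluorescence under double the plate's negative control median, limit read from the data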
LYPLA2 counter = blocks human lysophospholipase 2, a PME1 counter-screen. AID 2177. actives 0.38% (n = 320,000). inhibition, % at 5.9 µM. recombinant LYPLA2, FP-Rh probe fluorescence polarization. O95372;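 active means inhibition above the screen-wide mean plus 3 SD, limit set per campaign, cut at about 26% in these data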
Target sequence (O95372 whole entry, looked up): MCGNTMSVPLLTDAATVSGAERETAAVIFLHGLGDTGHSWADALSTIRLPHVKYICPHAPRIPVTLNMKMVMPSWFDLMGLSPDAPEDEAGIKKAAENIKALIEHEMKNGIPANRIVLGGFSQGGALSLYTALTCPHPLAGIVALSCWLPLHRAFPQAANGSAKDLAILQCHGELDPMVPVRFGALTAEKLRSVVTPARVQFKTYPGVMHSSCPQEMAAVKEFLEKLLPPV
Each line names hits and unclear results; the compound was inactive in the other large screens. Compounds with a hit are over-represented: about 1.6% of the library has one in this group of screens.

O=C(O[C@@H]1OC2COC(=O)c3cc(O)c(O)c(O)c3-c3c(cc(O)c(O)c3O)C(=O)O[C@@H]([C@H]1O)[C@@H]2O)c1cc(O)c(O)c(O)c1	PREPL inhibitor 54.0, MEX-5 binding -67.3
C[C@H](CO)N1C[C@H](C)[C@@H](CN(C)S(=O)(=O)c2ccccc2)Oc2c(NC(=O)Cc3ccccc3)cccc2C1=O	none (no result: Fam108B inh, PME-1 primary, LYPLA1 inh, MEX-5 binding, LYPLA2 counter)
Cc1ccn(C(=O)c2ccc(NC(=O)CC(C)C)cc2)n1	PREPL inhibitor 71.1
CC(=O)N1CCc2c(sc(NC(=O)C3CCCN3S(=O)(=O)c3cccs3)c2C(N)=O)C1 (stereo not drawn)	MEX-5 binding -35
CC1(C)Cc2c(c(N3CCCC3)nc3sc4c(N5CCN(CCO)CC5)ncnc4c23)CO1	PREPL inhibitor 47.5 (no result: MEX-5 binding)
COc1ccccc1/C=N/NC(=O)c1cc2c(OC)c(OC)ccc2[nH]1	none (no result: Fam108B inh, PREPL inhibitor, PME-1 primary, LYPLA1 inh, LYPLA2 counter)
Cc1c(N=c2c(=O)c3ccccc3c2=O)c(=O)n(-c2ccccc2)n1C	PREPL inhibitor 43.2
O=c1cc2c(=O)oc3cc(O)c(O)oc3c2c(O)c1O	MEX-5 binding -84.2 (no result: Fam108B inh, PREPL inhibitor, PME-1 primary, LYPLA1 inh, LYPLA2 counter)
CC(=O)C1(C)N(O)C(C)(C)C(c2ccco2)=[N+]1[O-] (stereo not drawn)	none
O=S(=O)(c1cccc(-c2csc(-c3cccnc3)n2)c1)N1CCOCC1	MEX-5 binding -27.3
CC(Cc1ccc(O)c(O)c1)C(C)Cc1ccc(O)c(O)c1 (stereo not drawn)	MEX-5 binding -35.9
COc1cccc(Cn2nnc3c(=O)[nH]c(C4CCCN(C(=O)c5ccccc5Cl)C4)nc32)c1 (stereo not drawn)	PME-1 primary 58
CC(C)(C)c1ccc(NC(=O)C2=CC=CN3CCS(=O)(=O)N=C23)cc1	PME-1 primary 54.7 (no result: Fam108B inh, MEX-5 binding)
COc1ccc(-c2nn(C)c3sc(C(=O)NCc4ccco4)cc23)cc1OC	none
COCCN(CCOC)S(=O)(=O)c1ccc(C(=O)Nc2ccncc2)cc1	none (no result: Fam108B inh, PREPL inhibitor, PME-1 primary, LYPLA1 inh, LYPLA2 counter)
O=C(CSc1nnc(SCc2ccccc2Cl)s1)N/N=C/c1c[nH]c2ccccc12	PME-1 primary 35.6
CCCCC(=O)Nc1cccc(-c2nc3ncccc3o2)c1C	none
Cc1csc(NC(=O)C2CCCN(S(=O)(=O)c3cnc[nH]3)C2)n1 (stereo not drawn)	none
CSC(=NC#N)N1CCN(C(=NC#N)SC)CC1	none
CC(C(=O)Nc1ccc([N+](=O)[O-])cc1)N1CCN(C/C=C/c2ccccc2)CC1 (stereo not drawn)	LYPLA2 counter 31.0
Cc1ccccc1Nc1nc(Cl)c(C=O)s1	MEX-5 binding -40.8
COc1cccc(CNC(=O)c2ccccc2-c2ccccc2C(=O)O)c1	none
Cc1cc(C)nc(SCC(=O)c2ccc(O)c(O)c2)n1	none
Cc1cc(-c2ccccc2)nc(N/N=C/c2ccc(O)cc2O)n1	PME-1 primary 39.9, MEX-5 binding inconclusive
COc1ccccc1N1C(C)=CC(=C(C#N)c2nc3ccccc3s2)C=C1C	MEX-5 binding -38
Cc1ccc(NC2=C/C(=N/S(=O)(=O)c3cccs3)c3ccccc3C2=O)cc1C	none
CC(=O)Nc1ccc(S(=O)(=O)NCc2nc(-c3cccc(C)c3)no2)cc1	MEX-5 binding inconclusive
CC(=O)N1CCN(c2ccc(NCc3ccccc3)cc2)CC1	none
NC(=O)c1c(NC(=O)C2COc3ccccc3O2)sc2c1CCN(Cc1ccccc1)C2 (stereo not drawn)	MEX-5 binding -61.6
CC(=O)c1c(C)[nH]c(C(=O)NNC(=O)COc2ccc(Cl)cc2C)c1C	none
COc1cccc(N2CCN(S(=O)(=O)c3ccc(-c4coc(C)n4)cc3)CC2)c1	none
CC(=O)N1CCc2c(sc(NC(=O)C3CCCCC3)c2C(N)=O)C1	MEX-5 binding -27
O=C(O)C(=O)/C(=C\c1ccsc1)c1ccc2ccccc2n1	MEX-5 binding -47.9
COCCCn1c(N)c(-c2nc3ccccc3n2C)c2nc3ccccc3nc21	MEX-5 binding -34.1
COC(=O)c1ccc(NC(=O)C(=O)N2CCN(C(=S)Nc3ccccc3OC)CC2)cc1	none
C=CCOc1ccc(C2OC34CCCCC3C(C#N)(C#N)C2(C#N)C(=N)O4)cc1 (stereo not drawn)	MEX-5 binding -45
Cc1ccc(N=Nc2c(N)n(-c3ccccc3)[nH]c2=O)cc1	PME-1 primary 35.1
Cc1cc(C(=O)CC#N)c(C)n1-c1ccc(OC(F)F)cc1	PME-1 primary 36.1
COc1ccc(CC(=O)N(C)CC(=O)Nc2ccccc2SC)cc1	none

Assay outcomes as filed in PubChem.
